# The campaign covered roughly 420,000 compounds. About 64,000 (15%) were called active. Another 27% or so got no clear call; they are omitted. Calls come from the whole dose curve; as a rule, active = well fitted inhibition curve with a large enough effect; inconclusive = small, poorly fitted or top-dose-only effect; inactive = flat fitted curve, though single readings scatter. Only a sample is shown. Entries that show only a call come without a potency.
# Assay: qHTS for Inhibitors of human tyrosyl-DNA phosphodiesterase 1 (TDP1): qHTS in cells in absence of CPT; note: nearly all actives have a fitted effect of over 55% in size
# Conditions: DT40 Tdp1-/- hTDP1 cells, no CPT, ATP luminescence, 48 h; activity change, negative = growth inhibition: at 46.2 µM (top of the series)
# Method in brief: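 Camptothecin absent (DMSO only). Human TDP1-complemented DT40 knockout cells, 400 cells/well, 37 °C for minimum 48 hr; ATP measured via CellTiter-Glo, 30 min dark incubation, luminescence.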
# Potency is the fitted concentration of half-maximal effect.
row,SMILES,Potency
1,COC(=O)c1ccc(NC(=O)CSc2nc(N)c(NC(=O)c3ccc(Br)o3)c(=O)[nH]2)cc1,inactive
2,CCn1c(C)nc2cc(C(=O)NNS(=O)(=O)c3ccc(C)cc3C)ccc21,inactive
3,CCOC(=O)c1c(-c2ccccc2)oc2cc(Br)c(O)cc12,inactive
4,O=C(CSCc1ccc(Cl)cc1)N1CCCCC1,16.4 µM (active)
5,O=c1[nH]c(CN2CCOCC2)nc2cc(Cl)ccc12,inactive
6,S=C(NCCc1ccccc1)NCC1CCCO1 (stereo not drawn),23.1 µM (active)
7,Cc1c(OC(C)C(=O)N[C@@H](Cc2ccccc2)C(=O)O)ccc2c3c(c(=O)oc12)CCCC3 (stereo partly drawn),inactive
8,CCCn1nc(NS(=O)(=O)c2ccc(F)cc2)c2cc3ccccc3nc21,inactive
9,Cc1cc(C)c(C)c(S(=O)(=O)Nc2cccnc2)c1C,inactive
10,Cn1c(-c2ccco2)nc2cc3ccccc3cc21,20.6 µM (active)
11,CCOC(=O)c1ccc(CSc2nnc3cc(C)c4ccccc4n23)cc1,20.6 µM (active)
12,O=C(NCCCN1CCOCC1)c1cc2c(s1)CCC2,inactive
13,COc1ccc(-c2noc(CCC(=O)N3CCN(c4cccc(C)c4)CC3)n2)cc1,13 µM (active)
14,Cc1c(Cl)cccc1NC(=O)CSc1ccc(-c2cccnc2)nn1,inactive
15,COc1ccc(NC(=O)CN(C)C(=O)CNC(=O)C2CCCCC2)cc1,inactive
16,O=C(NCc1ccncc1)C(=O)NCc1ccco1,inactive
17,O=C(COC(=O)c1ccccc1SCC(=O)NC1CCCCC1)NC1CCCCC1,inactive
18,CC(C)Cn1cc(-c2cncc3nccn23)cn1,inactive
19,COc1cc2c(cc1OC)C(Nc1ccc(S(N)(=O)=O)cc1)=NC(C)(C)C2,inactive
20,Cc1csc(SCC(=O)Nc2ccc(C)c(S(=O)(=O)N(C)C)c2)n1,18.4 µM (active)
21,O=C(CCC(=O)Nc1ccccc1)N/N=C/c1ccccc1F,inactive
22,O=C(c1cc(=O)c2ccccc2o1)N1CCN(c2ccccc2)CC1,inactive
23,Cc1cccn2c(=O)c(/C=C(\C#N)S(=O)(=O)c3ccc(Cl)cc3)c(N3CCC(C(N)=O)CC3)nc12,inactive

row,SMILES,Potency
1,CC(=O)N1CCc2c(sc(NC(=O)CCS(=O)(=O)c3ccc(C)cc3)c2C(N)=O)C1,inactive
2,COc1ccc(OC)c(-c2csc(NC(=O)C3=NNC(=O)CC3)n2)c1,13 µM (active)
3,Cc1ccccc1CSc1nnc(-c2ccccn2)n1N,inactive
4,CCOc1ccc(C(=O)NC(=S)Nc2ccc(N3CCOCC3)c(Cl)c2)cc1[N+](=O)[O-],8.2 µM (active)
5,CCC(C)CN1C(=O)CN(S(C)(=O)=O)CC1(C)C(=O)Nc1ccc2c(c1)OCCO2 (stereo not drawn),inactive
6,COc1ccc(C(CNC(=O)c2ccc(OCc3cscn3)cc2)N2CCCC2)cc1 (stereo not drawn),inactive
7,Cn1c(=O)c2cc(NC(=O)NCCc3cccs3)ccc2n1Cc1cccc(C(F)(F)F)c1,23.1 µM (active)
8,CCOc1ccc2[nH]c(=O)c(C(c3nnnn3CCOC)N3CCOCC3)cc2c1 (stereo not drawn),inactive
9,O=C1[C@H]2[C@@H](c3ccc(C(F)(F)F)cc3)N[C@]3(CCCN(Cc4ccc(Br)cc4)C3=O)[C@H]2C(=O)N1Cc1ccccc1,23.1 µM (active)
10,O=C(Oc1ccc(Br)cc1C(=S)N1CCOCC1)c1cccc([N+](=O)[O-])c1,inactive
11,Cc1cnc(C(=O)OCC(=O)Nc2ccc(Cl)cc2Cl)cn1,inactive
12,CCN1CCN(C(=O)Cn2nc(C)n3c(cc4c(OC)cccc43)c2=O)CC1,inactive
13,Cn1ncc([N+](=O)[O-])c1C(=O)Nc1cc(Cl)ccc1Cl,inactive
14,O=C(O)C(=Cc1ccc([N+](=O)[O-])cc1)CCc1ccccc1,inactive
15,CCS(=O)(=O)NCCc1ccc(OC)c(OC)c1,inactive
16,O=C(O)CC1=C(Nc2ccccc2)C(=O)N(c2ccccc2)C1c1ccc(Cl)cc1 (stereo not drawn),inactive
17,CCC(CC)C(=O)Nc1c2c(nn1-c1ccc(C)cc1)CS(=O)(=O)C2,inactive
18,CCOC(=O)N1CCC(N2Cc3cccc(C(=O)Nc4c(C)cccc4CC)c3C2=O)CC1,23.1 µM (active)
19,CC1(C)CC(=O)C=C(NCCCN2CCCC2=O)C1,inactive
20,COc1ccc(-c2cc(=O)oc3cc(OC(C)C(=O)NCC4CCC(C(=O)O)CC4)ccc23)cc1 (stereo not drawn),inactive
21,Nc1ncnc2c1ncn2[C@@H]1O[C@H](CNC(=O)[C@H](N)Cc2cccnc2)[C@@H](O)[C@H]1O,inactive
22,O=C(Cc1c(F)cccc1Cl)N1CCN(C(=O)c2ccco2)CC1,inactive
23,CN(C)c1ccc(/C=C2\NC(=S)N(Cc3ccccc3)C2=O)cc1,20.6 µM (active)

row,SMILES,Potency
1,COc1cccc2c1OCC(CN1CCN(C3CCCCC3)C(CCO)C1)=C2 (stereo not drawn),inactive
2,CCc1ccccc1NC(=O)c1cnn(-c2ccc(F)cc2)c1C1CCNCC1,inactive
3,CCOCCn1ccc2c(OCC(=O)NCc3ccc(C)cc3)cccc2c1=O,inactive
4,CC1CN(c2cc(=O)n(Cc3ccc(F)cc3)c(=O)[nH]2)CC(C)O1 (stereo not drawn),inactive
5,O=C(O)CSCC(=O)Nc1cccc(C(F)(F)F)c1,inactive
6,COc1ccc(C(=O)Nc2nonc2-c2ccc(OC)c(OC)c2)cc1Cl,23.1 µM (active)
7,Cc1nc2cnc(N3CCN(C)CC3)nc2n(CCC#N)c1=O,inactive
8,Cc1nc2nc(C)c(CCC(=O)N3CCN(c4ccccc4)CC3)c(C)n2n1,inactive
9,CCC(C(=O)OCCN(CC)CC)c1ccccc1 (stereo not drawn),inactive
10,Fc1cccc(-n2ncc3c2ncn2nc(-c4ccccc4Cl)nc32)c1,inactive
11,CCN(CC)C(=O)c1ccc(O)c(OC)c1,inactive
12,Cc1onc(-c2ccc(Cl)cc2)c1-c1ccnn1S(=O)(=O)c1ccc(Cl)cc1,16.4 µM (active)
13,CCC(C)Sc1nc2c(cnn2-c2ccc(F)cc2)c(=O)[nH]1 (stereo not drawn),inactive
14,COCCNC(=O)C1CCCN(Cc2ccccc2Cl)CC1 (stereo not drawn),inactive
15,COC(C)(C)[C@]12CC(O)(C(C)C)ON1[C@H]1CCCCC1N2O (stereo partly drawn),inactive
16,CCCN(CCC)S(=O)(=O)c1cc2c(cc1Br)CCN2C(=O)CC,5.8 µM (active)
17,O=C(O)COc1ccc(/C=N/O)cc1Br,inactive
18,CC12CN3CC(C)(CN(C1)C3c1ccc(Cl)cc1Cl)C2=O (stereo not drawn),inactive
19,COc1ccc(Cl)cc1C(=O)NCC#N,inactive
20,COc1ccc(CN2CCCC(C(=O)N3CCCCC3)C2)cc1 (stereo not drawn),inactive
21,Cc1cc(NCc2cccnc2)no1,inactive
22,Cc1cc(C)c(NC(=O)CSc2nc3nccnc3c(=O)n2CCc2c[nH]c3ccccc23)c(C)c1,inactive
